Each structure is given as a SMILES string. Out of some 340,000 compounds screened, about 330 (0.097%) were called active.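 Rule for the calls: active = mean replicate inhibition of at least 30% and at least 1% of replicates passing that level; inconclusive = only one of the two criteria is met; inactive = neither criterion is met.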 Many of the other results were omitted from the sample, so actives are more common in it than they were.

This experiment has as its system Voltage-dependent L-type calcium channel subunit alpha-1D (CaV1.3) ICDI/IQ interaction. The experiment in a line: Primary screen for inhibitors of IQ motif and Ca2+-dependent inactivation inhibitor domain binding in CACNA1D, Förster resonance energy transfer in living cells, single-concentration test (AID 743397).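 Note: 0% = median of the neutral control wells.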 As to conditions: HEK cells, CFP/YFP FRET ICDI-IQ, plate reader, 10 min; at 12.3 µM; hits give high values; percent FRET-ratio fall versus neutral wells.
Consider `COC(=O)c1c(-c2ccc(OC)cc2)c2c(c3c4ccccc4n(S(=O)(=O)c4ccc(C)cc4)c13)C(=O)N(C)C2`, for which the inhibition (commonly the relative decrease from the control value, in per cent) was -10.3% (inactive).

On to `COc1cccc(CNC(=O)[C@H]2CCCN2C(=O)[C@H]2CCCN2C(=O)c2cc(F)cc(F)c2)c1`, for which the inhibition was -7.03% (inactive).

For `CCn1c(=N)c(C(=O)NCCCOC)cc2c(=O)n3cccc(C)c3nc21`, the inhibition is 45.8% (active).

For `O=S1(=O)c2c(cccc2N2CCCCC2)O[C@H](COCc2ccccc2)CN1C1CC1`, the inhibition is -6.9% (inactive).

Regarding `COC(=O)[C@]12C[C@H](CC(=O)NCc3cccc(C(F)(F)F)c3)C(=O)N(Cc3ccc4c(c3)OCO4)C1=C[C@H](COCc1ccccc1)O[C@@H]2C`, the inhibition was -9.09% (inactive).

Regarding `CC1(C)OC(=O)C2=C(CC(CCc3ccccc3)OC2c2ccc(Cl)cc2)O1` (stereo not given), the inhibition is -9.52% (inactive).

Turning to `CC(C)(C)C(c1nc2ccccc2[nH]1)n1c(Cc2csc3ccccc23)nc2ccccc21` (stereo not given), the inhibition is -10% (inactive).

With `COC(=O)Cc1nnn2c1[C@H](C)[C@@H](OC)c1cc(Br)ccc1-2`, the inhibition is -5.26% (inactive).

Consider `C[C@@H]1ON(C)[C@H]2C[C@H]3c4cc(N5CCOCC5)ccc4CCN3C[C@@H]12`, for which the inhibition was -4.48% (inactive).

Consider `COc1ccc(NC(=O)N(C)C[C@@H]2OCCCC[C@@H](C)Oc3ccc(NC(=O)NC4CCCCC4)cc3C(=O)N([C@H](C)CO)C[C@@H]2C)cc1`, for which the inhibition is -5.46% (inactive).

As to `CC(C)(C)n1nc(C2CC2)c(Br)c1NC(=O)c1ccccc1F`, the inhibition was -11.7% (inactive).

`Cc1ccc(C)c(N2C(=O)CS/C2=N\NC(=O)c2ccccc2Cl)c1`: the inhibition is -8.17% (inactive).

Turning to `COC(=O)[C@]12C[C@H](CC(=O)NCCc3ccccc3OC)C(=O)N(Cc3ccccc3)C1=C[C@H](C(C)C)O[C@@H]2C1CC1`, the inhibition is -8.67% (inactive).

Take `C=CCN1C(=O)N(Cc2ccccc2)c2ccccc2S1(=O)=O`: the inhibition was -4.73% (inactive).

Consider `CCOC(=O)N1CCN(C(=O)C[C@H]2C[C@@]3(C(=O)OC)C(=C[C@H](C4CCCC4)O[C@@H]3C)N(Cc3ccccc3)C2=O)CC1`, for which the inhibition was -8.9% (inactive).

Take `Cc1ccc(C)c(CN2CCC(CNC(=O)C3CCCN(c4ncnc5c4nc4n5CCCCC4)C3)CC2)c1` (stereo not given): the inhibition was -13.7% (inactive).

Turning to `CN[C@H]1C[C@H]2c3[nH]c4c(-c5ccccc5)cccc4c3CCN2C(=O)[C@H]1[C@H](C)O`, the inhibition is -3.8% (inactive).

With `COc1cccc(CNC(=O)[C@H]2CCCN2C(=O)[C@H]2CCCN2C(=O)C2CCCCC2)c1`, the inhibition was -4.37% (inactive).

`C[C@@H](CN1C2=NC[C@@H](Cc3ccccc3)N2C[C@H]1Cc1ccc(O)cc1)NC(=O)CCC1CCCCC1`: the inhibition is -5.25% (inactive).

On to `CCCCC(=O)Nc1ccc(C(=O)Nc2cc(C(F)(F)F)ccc2Cl)cc1`, for which the inhibition was -17.6% (inactive).

`COC(=O)Cc1nnn2c1[C@H](C)[C@H](c1ccccc1Br)OCC2`: the inhibition was -6.7% (inactive).

Take `O=C(NNC(=O)c1ccc(Cl)nc1)c1ccc(Br)cc1`: the inhibition was -6.15% (inactive).

With `COC(=O)C1=C(C)N(Cc2cccc(C(F)(F)F)c2)C(=NCc2ccccc2)NC1c1ccccc1C(F)(F)F` (stereo not given), the inhibition is -1.85% (inactive).

Take `COC(=O)[C@]12C[C@H](CC(=O)NCc3ccccc3)C(=O)N(CCC3=CCCCC3)C1=C[C@H](C(C)(C)C)O[C@@H]2C`: the inhibition is -8.62% (inactive).

On to `CC(=O)C1=C(C)N(Cc2ccc(Cl)cc2)C(=S)NC1c1ccc(F)cc1` (stereo not given), for which the inhibition was -2.53% (inactive).

`CC(=O)c1ccc(-c2cnc3c(NC=O)cc(-c4cccc(NS(C)(=O)=O)c4)cn23)cc1`: the inhibition was -5.47% (inactive).

Consider `CCOC(=O)c1oc2c(CN3CCN(CCO)CC3)c(O)c(CC)cc2c(=O)c1-c1nc2ccccc2s1`, for which the inhibition was 37% (active).

For the compound `COC(=O)C1=C(C)N(Cc2cccc(C(F)(F)F)c2)C(=NCc2cccc(C(F)(F)F)c2)NC1c1ccccc1C(F)(F)F` (stereo not given), the inhibition was -2% (inactive).

Take `Cc1cc(NC(C)C)n2c(nc3ccccc32)c1C#N`: the inhibition is -0.654% (inactive).

Regarding `Cc1cccc(N2CCN(C(=O)C3CCN(S(=O)(=O)c4cnc[nH]4)CC3)CC2)c1C`, the inhibition is -5.87% (inactive).

Consider `Cc1ccc(NS(=O)(=O)c2cc3c(cc2Br)NC(=O)CO3)cc1C`, for which the inhibition is -4.61% (inactive).

`CCCCOCCCNC(=O)C[C@@H]1C[C@@]2(C(=O)OC)CCCCC=C2N(CCC2=CCCCC2)C1=O`: the inhibition was -3.67% (inactive).

For the compound `COC(=O)C1=C(C)N(Cc2ccc(F)cc2)C(=S)NC1c1cccc(Cl)c1` (stereo not given), the inhibition is -2.29% (inactive).

For `CC(=O)NC(=S)NNC(=O)c1ccc(Br)cc1`, the inhibition is 74.6% (active).

For the compound `COc1ccc(S(=O)(=O)Nc2ccc3c(c2)C(=O)N([C@H](C)CO)C[C@H](C)[C@@H](CN(C)C)OCCCC[C@H](C)O3)cc1`, the inhibition was -5.26% (inactive).

Take `COC(=O)C1=C(C(=O)OC)C2C=C(C(C)C)C1C(=O)C2(C)O` (stereo not given): the inhibition was -3.68% (inactive).

Regarding `COC(=O)C1=C(C)N(Cc2ccc(C(F)(F)F)cc2)C(=NCc2ccc(C(F)(F)F)cc2)NC1c1cccc(Cl)c1` (stereo not given), the inhibition was -9.62% (inactive).

As for `Cc1noc(C)c1NC(=O)Nc1ccc2c(c1)C(=O)N([C@H](C)CO)C[C@H](C)[C@H](CN(C)Cc1ccncc1)OCCCC[C@@H](C)O2`, the inhibition was -5.78% (inactive).

`CN(C)CCOc1ccc(Cl)cc1C(C)(C)C`: the inhibition was 3.19% (inactive).

For `C[C@H]1[C@H](c2ccccc2)Oc2cc(Br)ccc2S(=O)(=O)N1Cc1cccc(F)c1`, the inhibition was -4.74% (inactive).

In the case of `CCCCCCCCN1C(=O)[C@@H](CC(=O)NCCCC)C[C@@]2(C(=O)OC)C1=C[C@H](C(C)(C)C)O[C@@H]2C`, the inhibition was -9.75% (inactive).

For the compound `OC(c1ccccc1)(c1ccccc1)C1CCN(CCCOc2ccc(-c3ccsc3)cc2)CC1`, the inhibition is -9.67% (inactive).

With `COC(=O)[C@]12C[C@H](CC(=O)N3CCN(C(=O)C4CC4)CC3)C(=O)N(Cc3ccc4c(c3)OCO4)C1=C[C@H](C(C)(C)C)O[C@@H]2C`, the inhibition was -7.42% (inactive).

In the case of `COc1cccc(N2CCN(C(=O)C3CCCN(S(=O)(=O)c4cnc[nH]4)C3)CC2)c1` (stereo not given), the inhibition was 46.8% (active).

`CCCN(CCC)CCNC(=O)c1cc2c(C)nc3ccccc3c2o1`: the inhibition was -3.91% (inactive).

For `CCOCCn1c(-c2ccccc2)nc2ccccc21`, the inhibition was -20.2% (inactive).

As for `N#Cc1cccc(C(=O)NCC2CCN(C(=O)C(=O)c3cc4ccccc4o3)CC2)c1`, the inhibition was -8.07% (inactive).

As to `CCOC(=O)Cn1c2c(n(-c3ccc(F)cc3)c1=O)C=C(c1ccccc1)[C@@H](C)C(C(=O)N(C)C1CCCCC1)=C2`, the inhibition was -5.25% (inactive).

Consider `COC(=O)c1c(-c2ccc(OC)cc2)c2c(c3c4cc(OC)ccc4n(S(=O)(=O)c4ccc(F)cc4)c13)C(=O)N(C)C2`, for which the inhibition was -5.34% (inactive).

For `Cc1ccc(N)cc1CN1CCN(c2ncc(Cc3ccccc3)cn2)CC1`, the inhibition is -2.7% (inactive).

For the origin of these results see PubChem BioAssay AID743397 (Broad Institute, 2014).
